# Measured values: PubChem BioAssay (Tox21)
# “And” between values parts separate entries of the source, which are not always exact repeats. Equal entries are not always repeated. Results filed as inconclusive are left out. Entries that show only a call come without a potency. Some compounds were tested as several samples or in several runs, with calls that do not always agree. The source made the active and inactive calls. Unless noted, calls come from the whole dose curve; as a rule, active = well fitted curve in the direction sought with a large enough effect in the repeat runs; inconclusive = weak or mixed curves; inactive = no such curve, though single readings can be large; an effect the other way counts as inactive or inconclusive.
# Columns and labels:
# [1] = molecular target: Progesterone receptor (Homo sapiens) (UniProt P06401); experiment: qHTS assay to identify small molecule agonists of the progesterone receptor (PR) signaling pathway (AID 1346784; calls by dose curve; note: nearly all actives have a fitted effect of over 30% in size)
# Chain of Progesterone receptor (Homo sapiens) (P06401 whole entry, looked up): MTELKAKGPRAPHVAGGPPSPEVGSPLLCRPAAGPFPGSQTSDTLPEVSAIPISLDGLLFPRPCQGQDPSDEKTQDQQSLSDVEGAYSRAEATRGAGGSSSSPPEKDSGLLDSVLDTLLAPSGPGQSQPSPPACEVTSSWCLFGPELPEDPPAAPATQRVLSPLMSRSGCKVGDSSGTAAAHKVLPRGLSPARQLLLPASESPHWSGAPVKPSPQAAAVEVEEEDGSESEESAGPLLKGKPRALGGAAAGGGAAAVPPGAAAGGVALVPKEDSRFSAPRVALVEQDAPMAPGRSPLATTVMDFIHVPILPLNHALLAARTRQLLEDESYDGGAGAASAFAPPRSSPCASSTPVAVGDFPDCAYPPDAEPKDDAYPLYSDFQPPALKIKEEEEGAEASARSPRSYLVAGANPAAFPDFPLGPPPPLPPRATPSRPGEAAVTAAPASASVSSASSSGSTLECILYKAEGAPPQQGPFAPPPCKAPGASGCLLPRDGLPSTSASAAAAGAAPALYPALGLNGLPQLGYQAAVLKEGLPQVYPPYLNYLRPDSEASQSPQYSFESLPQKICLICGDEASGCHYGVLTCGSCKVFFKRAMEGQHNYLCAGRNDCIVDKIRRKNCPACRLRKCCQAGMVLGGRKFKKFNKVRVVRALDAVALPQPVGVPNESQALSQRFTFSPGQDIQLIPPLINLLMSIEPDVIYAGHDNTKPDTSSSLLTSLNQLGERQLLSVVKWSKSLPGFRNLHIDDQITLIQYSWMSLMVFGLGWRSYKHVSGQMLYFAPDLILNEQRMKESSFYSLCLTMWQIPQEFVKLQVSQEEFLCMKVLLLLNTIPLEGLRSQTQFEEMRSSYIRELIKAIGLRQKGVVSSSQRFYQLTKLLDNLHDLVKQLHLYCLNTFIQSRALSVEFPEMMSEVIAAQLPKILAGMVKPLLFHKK
# Method in brief: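 Using charcoal-stripped serum (2%) to limit endogenous steroids, PR-UAS-bla HEK 293T cells received compounds for 16 hr at 37C after 6 hr plating; beta-lactamase FRET fluorescence was recorded following 2 hr substrate loading at room temperature.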
# [2] = qHTS assay to identify small molecule antagonists of the progesterone receptor (PR) signaling pathway - cell viability counter screen (AID 1346798); note: nearly all actives have a fitted effect of over 50% in size; note: potency is the fitted concentration of half-maximal effect
# Method in brief: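 ATP content as viability readout: CellTiter-Glo luminescence, 30 min room temperature, in PR-UAS-bla HEK293T cells after 16 hr compound/R5020 treatment at 37C and 5% CO2.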
# [3] = qHTS assay to identify small molecule agonists of the progesterone receptor (PR) signaling pathway - cell viability counter screen (AID 1346799; calls by dose curve; note: nearly all actives have a fitted effect of over 45% in size; note: potency is the fitted concentration of half-maximal effect)
# Method in brief: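 Cytotoxicity in PR-bla HEK293T cells: 16 h compound, 37C; CellTiter-Glo added post-FRET read; luminescence after 30 min RT.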
# [4] = qHTS assay to identify small molecule antagonists of the TGF-beta/Smad signaling pathway - cell viability counter screen (AID 1346824); note: nearly all actives have a fitted effect of over 50% in size; note: potency is the fitted concentration of half-maximal effect
# Method in brief: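 Cytotoxicity counter-screen run in the same wells as the beta-lactamase Smad reporter read: CellTiter-Glo luminescence after 30 min at room temperature. HEK 293T SBE-bla cells had 5 hr compound exposure at 37 C with TGF-beta1 (0.25 ng/mL stock).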
# [5] = qHTS assay to identify small molecule agonists of the TGF-beta/Smad signaling pathway - cell viability counter screen (AID 1346829); note: nearly all actives have a fitted effect of over 45% in size; note: potency is the fitted concentration of half-maximal effect
# Method in brief: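 HEK 293T SBE-bla line, 5 hr compound exposure at 37 C, multiplexed CellTiter-Glo viability read by luminescence.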
# [6] = qHTS assay to identify small molecule agonists of the TGF-beta/Smad signaling pathway (AID 1346859; active = well fitted activation curve with a large enough effect in the signal ratio in the repeat runs, not every such curve was filed as active; the % refers to the signal ratio; note: series mostly up to about 77 µM)
# Method in brief: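 Stable Smad binding element-beta-lactamase HEK 293T cells; 5 hr compound exposure at 37 C under 5% CO2; 2 hr room-temperature substrate step; fluorescence excited at 405 nm, collected at 460 nm and 530 nm.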
# [7] = molecular target: Thyrotropin-releasing hormone receptor (Homo sapiens) (UniProt P34981); experiment: qHTS assay to identify small molecule antagonists of the thyrotropin-releasing hormone receptor (TRHR) signaling pathway (AID 1346877; active = well fitted inhibition curve with a large enough effect in the repeat runs, not every such curve was filed as active; note: series mostly up to about 51 µM)
# Chain of Thyrotropin-releasing hormone receptor (Homo sapiens) (P34981 whole entry, looked up): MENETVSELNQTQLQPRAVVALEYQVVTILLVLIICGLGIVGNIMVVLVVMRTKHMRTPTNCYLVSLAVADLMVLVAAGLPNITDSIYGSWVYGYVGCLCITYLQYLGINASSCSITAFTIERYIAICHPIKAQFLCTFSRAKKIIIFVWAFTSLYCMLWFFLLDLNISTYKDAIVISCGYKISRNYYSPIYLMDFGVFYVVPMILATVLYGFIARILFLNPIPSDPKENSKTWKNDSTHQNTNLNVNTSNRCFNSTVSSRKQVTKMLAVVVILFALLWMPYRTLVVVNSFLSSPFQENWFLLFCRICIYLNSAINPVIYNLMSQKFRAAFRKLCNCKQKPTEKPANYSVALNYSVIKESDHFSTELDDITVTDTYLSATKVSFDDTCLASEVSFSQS
# Method in brief: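 TRHR-expressing HEK293 cells were seeded, cultured 18 h at 37 °C, then loaded with calcium dye for 2 h. Compounds were pre-incubated 5 min at room temperature before 1 nM TRH (final) was added, and kinetic fluorescence was recorded for 3 min.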
# [8] = molecular target: Thyrotropin-releasing hormone receptor (Homo sapiens) (UniProt P34981); experiment: qHTS assay to identify small molecule agonists of the thyrotropin-releasing hormone receptor (TRHR) signaling pathway (AID 1346891; calls by dose curve; note: series mostly up to about 58 µM)
# Method in brief: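 In 1536-format, 1500 TRHR-Hek293 cells per well grew 18 h, took up calcium dye for 2 h at 37 °C, received compound, and were read kinetically; 15-point titrations, triplicates.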
# [9] = molecular target: Progesterone receptor (Homo sapiens) (UniProt P06401); experiment: qHTS assay to identify small molecule antagonists of the progesterone receptor (PR) signaling pathway (AID 1346795; active = well fitted inhibition curve with a large enough effect in the signal ratio in the repeat runs, not every such curve was filed as active; the % refers to the signal ratio; note: potency is the fitted concentration of half-maximal effect)
# Method in brief: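 Inhibition of R5020-induced (1 nM final) beta-lactamase reporter signal in PR-UAS-bla HEK293T cells was scored by FRET fluorescence after overnight (16 hr) compound treatment.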
# [10] = qHTS assay to identify small molecule agonists of the estrogen receptor alpha (ER-alpha) signaling pathway in the presence of an antagonist - cell viability counter screen (AID 1259386);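 note: cells exposed to compounds for 22 h at 37 °C before the viability read; nearly all actives have a fitted effect of over 30% in size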; note: potency is the fitted concentration of half-maximal effect
# Method in brief: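 VM7Luc4E2 cells (endogenous full-length ER-alpha, 4×ERE-luciferase) were held 5 days in phenol red-free medium with 10% charcoal-stripped FBS, plated, then given 10.0nM ICI-182,780 and compounds at 15 concentrations for 22hr at 37C; viability read by CellTiter-Fluor fluorescence.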
compound,measurement,setting,value
O=C(O)c1cc(O)c2c(c1)C(=O)c1cccc(O)c1C2=O,Potency,[1],inactive
same,Potency,[2],inactive
same,Potency,[3],inactive
same,Potency,[4],inactive
same,Potency,[5],inactive
COc1ccc(C(=O)/C(Br)=C\C(=O)O)cc1,Potency,[1],inactive
same,Potency,[2],inactive
same,Potency,[4],inactive
same,Potency,[5],inactive
same,Potency,[6],inactive
same,Potency,[7],inactive
same,Potency,[8],inactive
O=C(N/N=C/c1ccccc1O)c1ccncc1,Potency,[1],inactive
same,Potency,[9],10.6 µM (active)
same,Potency,[4],inactive
same,Potency,[5],inactive
same,Potency,[6],inactive
same,Potency,[7],inactive
same,Potency,[8],inactive
CC(C)CCCCCCCCCCCCCCC(=O)O,Potency,[1],inactive
same,Potency,[2],inactive
same,Potency,[4],inactive
same,Potency,[5],inactive
same,Potency,[6],inactive
same,Potency,[7],inactive
same,Potency,[8],inactive
CCCCCCCC[P+](CCCCCCCC)(CCCCCCCC)CCCCCCCC,Potency,[10],2.71 µM (active)
same,Potency,[2],15.3 µM (active)
same,Potency,[4],21.7 µM (active)
same,Potency,[5],17.3 µM (active)
same,Potency,[7],inactive
same,Potency,[8],inactive
O=c1cc(-c2ccc(O)cc2)oc2cc(O)cc(O)c12,Potency,[10],inactive and 48.6 µM (active)
same,Potency,[5],inactive
same,Potency,[6],inactive
same,Potency,[7],inactive
same,Potency,[8],inactive
CCN(CC)CCNC(=O)c1c(C)[nH]c(/C=C2\C(=O)Nc3ccc(F)cc32)c1C,Potency,[10],2.98 µM (active)
same,Potency,[2],11.9 µM (active)
same,Potency,[5],inactive
same,Potency,[6],inactive
same,Potency,[7],inactive
same,Potency,[8],inactive
C[C@]12CCC(=O)C=C1CC[C@@H]1[C@@H]2[C@@H](O)C[C@@]2(C)[C@H]1CC[C@]2(O)C(=O)COC(=O)CCC(=O)O,Potency,[10],inactive
same,Potency,[2],inactive
same,Potency,[5],inactive
same,Potency,[6],inactive
same,Potency,[7],inactive
CCOC(=O)/C=C(C)/C=C/C=C(C)/C=C/c1c(C)cc(OC)c(C)c1C,Potency,[1],inactive
same,Potency,[3],inactive
same,Potency,[4],inactive
same,Potency,[5],inactive
CC[C@H]1O[C@]2(CC[C@@H]1C)C[C@@H]1C[C@@H](C/C=C(\C)C[C@@H](C)/C=C/C=C3\CO[C@@H]4[C@H](O)C(C)=C[C@@H](C(=O)O1)[C@]34O)O2,Potency,[10],68 µM (active)
same,Potency,[2],68 µM (active)
same,Potency,[5],54.5 µM (active)
same,Potency,[7],inactive
same,Potency,[8],inactive
CC(C)(C)CC(C)(C)c1ccc(O)c(Cc2ccc(Cl)cc2Cl)c1,Potency,[10],29.8 µM (active)
same,Potency,[3],33.5 µM (active)
same,Potency,[4],21.3 µM (active)
same,Potency,[5],19 µM (active)
same,Potency,[7],inactive
CC(=O)S[C@@H]1CC2=CC(=O)CC[C@]2(C)[C@H]2CC[C@@]3(C)[C@@H](CC[C@@]34CCC(=O)O4)[C@H]12,Potency,[10],inactive
same,Potency,[2],24.3 µM (active)
same,Potency,[5],inactive
same,Potency,[7],inactive
same,Potency,[8],inactive
CCN(Cc1cccnc1)C(=O)c1cccc(Cl)c1[C@]1(C)C(=O)N(Cc2ccc(OC)cc2OC)c2ccc(Cl)cc21,Potency,[1],inactive
same,Potency,[2],inactive
same,Potency,[3],inactive
same,Potency,[4],inactive
same,Potency,[5],inactive
same,Potency,[7],inactive
same,Potency,[8],inactive
Nc1ccc(N)c2ccccc12,Potency,[10],30.6 µM (active)
same,Potency,[3],inactive
same,Potency,[7],inactive
Oc1cccc(-c2c3nc(c(-c4cccc(O)c4)c4ccc([nH]4)c(-c4cccc(O)c4)c4nc(c(-c5cccc(O)c5)c5ccc2[nH]5)CC4)C=C3)c1,Potency,[10],10.6 µM (active)
same,Potency,[4],inactive
same,Potency,[5],inactive
same,Potency,[6],inactive
N/C(=N\N=C\c1ccc(Cl)cc1)N/N=C/c1ccc(Cl)cc1,Potency,[10],inactive
same,Potency,[2],29.8 µM (active)
same,Potency,[6],inactive
same,Potency,[7],inactive
C[n+]1ccn(Cc2ccccc2)c1,Potency,[1],inactive
same,Potency,[2],inactive
same,Potency,[4],inactive
same,Potency,[5],inactive
same,Potency,[6],inactive
same,Potency,[7],inactive
same,Potency,[8],inactive
CCCCC(CC)COP(=O)(O)OCC(CC)CCCC (configuration not stated),Potency,[10],inactive
same,Potency,[4],inactive
same,Potency,[5],inactive
same,Potency,[6],inactive
same,Potency,[7],inactive
same,Potency,[8],inactive
CNc1ccc(O)cc1,Potency,[10],61 µM (active)
same,Potency,[7],inactive
same,Potency,[8],inactive
Cc1ccc(-n2nc(C(C)(C)C)cc2NC(=O)Nc2ccc(OCCN3CCOCC3)c3ccccc23)cc1,Potency,[1],inactive
same,Potency,[2],inactive
same,Potency,[4],inactive
same,Potency,[5],inactive
same,Potency,[7],inactive
same,Potency,[8],inactive
CCCC(c1cc(C(C)(C)C)c(O)cc1C)c1cc(C(C)(C)C)c(O)cc1C,Potency,[10],61.9 µM (active)
same,Potency,[2],22 µM (active)
same,Potency,[4],24.8 µM (active)
same,Potency,[5],24.8 µM (active)
same,Potency,[7],inactive
same,Potency,[8],inactive
CCN1/C(=C/C=C/c2sc3ccccc3[n+]2CC)Sc2ccccc21,Potency,[10],6.51 µM (active)
same,Potency,[5],4.65 µM (active)
same,"activity, negative = inhibition",[7],-4.16% [at 10.5 µM] (inactive)
same,activation,[8],-0.259% [at 11.8 µM] (inactive)
[Cl][Au]([Cl])[Cl],Potency,[10],43.3 µM (active)
same,Potency,[4],inactive
same,Potency,[5],54.9 µM (active)
same,Potency,[7],inactive
same,Potency,[8],inactive
CCCCCCCC/C=C/CCCCCCCC1=NCCN1CCO,Potency,[3],61.1 µM (active)
same,Potency,[4],inactive
same,Potency,[5],inactive
same,Potency,[7],inactive
same,Potency,[8],inactive
CCCCCCCCCCCCCCCCCC[N+](C)(C)Cc1ccccc1,Potency,[2],27.6 µM (active)
same,Potency,[3],7.77 µM (active)
same,Potency,[4],49.5 µM (active)
same,Potency,[5],49.5 µM (active)
CCc1cc(SCc2sc(-c3ccc(C(F)(F)F)cc3)nc2CN2CCN(c3ccc(OC)cc3)CC2)ccc1OCC(=O)O,Potency,[9],24.3 µM (active)
same,Potency,[2],4.86 µM (active)
same,Potency,[3],6.11 µM (active)
same,Potency,[4],inactive
same,Potency,[7],inactive
COc1ccc(CN2CCN(C(c3ccc(F)cc3)c3ccc(F)cc3)CC2)c(OC)c1OC,Potency,[2],16.8 µM (active)
same,Potency,[3],13.3 µM (active)
same,Potency,[4],16.9 µM (active)
same,Potency,[5],23.9 µM (active)
same,Potency,[7],inactive
same,Potency,[8],inactive
